# Screens (PubChem)
# tim10-1 inh: tim10-1 yeast growth inhibition; actives 2.2% (n = 330,000); inhibition, % at 20 µM; S. cerevisiae tim10-1 ts strain growth, BacTiter-Glo, 24 h;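 active = inhibition of at least 40%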;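 also: mutant grown at 25 °C; 0% = DMSO wells with yeast and 100% = wells holding no yeast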
# MPTP block: inhibitors of mitochondrial permeability transition pore. isolated mouse mitochondria, Ca2+ swelling absorbance, 30 min. inhibition, % at 10 µM. actives 1.4% (n = 360,000). AID 602449;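 active = inhibition of 50% or more, scaled per plate between neutral and stimulator controls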;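 also: 0% = DMSO wells given calcium and 100% = 1 mM EGTA wells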
# tim23-1 inh: growth inhibitors of tim23-1 mutant yeast. actives 1.3% (n = 330,000). AID 463212. S. cerevisiae tim23-1 growth, BacTiter-Glo luminescence, 24 h. inhibition, % at 20 µM;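 active = growth inhibition of the mutant yeast at or above 50%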;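 also: temperature-sensitive mutant grown at 25 °C; plate controls were DMSO-treated mutant yeast for no effect and medium wells lacking yeast for full effect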
# TIM10 inh: growth inhibitors of TIM10 yeast strain | inhibition, % at 10 µM | actives 1.4% (n = 330,000) | S. cerevisiae TIM10 strain growth, BacTiter-Glo luminescence, 24 h;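 active = inhibition of 40% or more at the single tested concentration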;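 also: wild-type TIM10 isogenic control strain grown at permissive 25 °C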
# Mdm2-MdmX inh: disrupts the human Mdm2-MdmX interaction. actives 3% (n = 330,000). O15151+Q00987. SaOS-2 split-luciferase Mdm2/MdmX complementation, luminescence. inhibition, % at 8 µM;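 active = inhibition of at least 50% at 8 µM in the primary screen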
# Target sequence (O15151 whole entry, looked up): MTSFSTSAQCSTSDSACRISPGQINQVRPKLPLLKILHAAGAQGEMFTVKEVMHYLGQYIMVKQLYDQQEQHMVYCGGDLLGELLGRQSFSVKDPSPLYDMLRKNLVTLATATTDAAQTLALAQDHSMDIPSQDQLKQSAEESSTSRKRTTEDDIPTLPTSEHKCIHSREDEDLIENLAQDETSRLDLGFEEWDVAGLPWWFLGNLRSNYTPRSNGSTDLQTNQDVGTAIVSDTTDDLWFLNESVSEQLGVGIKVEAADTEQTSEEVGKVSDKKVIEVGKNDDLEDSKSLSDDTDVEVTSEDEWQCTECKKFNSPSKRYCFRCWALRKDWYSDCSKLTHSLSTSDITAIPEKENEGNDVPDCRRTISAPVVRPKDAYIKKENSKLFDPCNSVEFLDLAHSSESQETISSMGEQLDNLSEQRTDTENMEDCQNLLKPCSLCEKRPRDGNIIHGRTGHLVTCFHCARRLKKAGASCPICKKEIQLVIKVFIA
# Target sequence (Q00987 whole entry, looked up): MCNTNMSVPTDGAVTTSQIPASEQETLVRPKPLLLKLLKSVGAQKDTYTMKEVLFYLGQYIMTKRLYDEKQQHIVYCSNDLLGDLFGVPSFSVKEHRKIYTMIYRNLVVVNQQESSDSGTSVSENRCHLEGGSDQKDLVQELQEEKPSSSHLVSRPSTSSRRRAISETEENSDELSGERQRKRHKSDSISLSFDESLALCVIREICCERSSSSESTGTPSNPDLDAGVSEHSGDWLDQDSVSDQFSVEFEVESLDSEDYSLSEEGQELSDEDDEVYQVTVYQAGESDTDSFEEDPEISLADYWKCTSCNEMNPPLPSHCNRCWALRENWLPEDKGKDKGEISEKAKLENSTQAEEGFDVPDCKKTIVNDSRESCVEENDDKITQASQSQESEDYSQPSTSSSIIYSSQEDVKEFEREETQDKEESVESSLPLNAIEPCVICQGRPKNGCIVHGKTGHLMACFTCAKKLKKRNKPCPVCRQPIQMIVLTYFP
# tim10-1 confirm: tim10-1 yeast growth inhibition, confirmed | shares compounds with tim10-1 inh | S. cerevisiae tim10-1 ts strain growth, BacTiter-Glo, 24 h | inhibition, % at 20 µM | actives 56% (n = 7,400) | AID 463213;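 active = inhibition of yeast growth at or above a set limit in either of two repeat tests at 20 µM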;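 also: tim10-1 mutant grown at permissive 25 °C to find synthetic lethal compounds; 0% = DMSO yeast wells and 100% = medium wells without yeast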
# * = called active by the depositor; / = not tested or not shown. Shown are actives, neighbours in structure and some others; about 6.3% of the full set was active somewhere.
SMILES,tim10-1 inh,MPTP block,tim23-1 inh,TIM10 inh,Mdm2-MdmX inh,tim10-1 confirm
COc1cc(NC(=O)CSc2nccc(C)n2)c(C(=O)O)cc1OC,12,1,3,6,0,/
Oc1ccccc1-c1csc(-c2ccccc2)n1,46*,2,19,12,-109,37*
COc1cccc(-c2oc3c(c2-c2ccc(Br)nc2)C(O)CCC3)c1 (stereo unspecified),/,-1,/,/,/,/
CC1(C(=O)NCc2ccccc2Br)CCN1Cc1ccc(-c2ccccc2)o1 (stereo unspecified),/,1,/,/,/,/
C[C@]12CCC(=O)C[C@@H]1CC[C@@H]1[C@@H]2CC[C@]2(C)C=CC[C@@H]12,52*,1,33,10,13,70*
COc1ccc(CNC(=O)CSCc2cnn(-c3ccccc3)c2-n2cccc2)cc1,44*,10,14,-3,3,16
CCc1ccc(C#CC2=CC(=O)CC(C)(C)C2)cc1,/,0,/,/,/,/
N/C(=N\OC(=O)Cc1ccc([N+](=O)[O-])cc1)c1cccc(Br)c1,58*,5,24,13,-10,50*
COC(=O)[C@@]12C[C@@H](CC(=O)N3CCCCC3)C(=O)N(Cc3ccco3)C1=CCC(C)(C)C2,/,0,/,/,/,/
N#CCCN1CCCc2cc(N=Nc3ccc(C(F)(F)F)cc3)ccc21,41*,0,22,26,3,34*
O=C(c1[nH]c(C(F)(F)F)nc1-c1ccccc1)N1CCc2c([nH]c3ccccc23)C1,/,1,/,/,/,/
O=S(=O)(NCCCN1CCOCC1)c1ccc(Cl)s1,-19,0,0,1,21,/
O=C(NCc1ccco1)c1ccc(Cn2cc([N+](=O)[O-])cn2)o1,18,-1,-2,13,2,/
Cc1ccc(S(=O)(=O)N2CCN(C(=O)COC(=O)CCOc3ccc(C(C)(C)C)cc3)CC2)cc1,49*,1,33,28,10,26
COc1ccc2c(c1)CCC/C2=N\Nc1nc(C(=O)NN)cs1,41*,0,28,25,10,38*
Cc1ccc(/C=C(\C#N)c2nn(-c3ccccc3)c(N)c2C#N)cc1,40*,2,29,25,-27,24
C[C@H](CO)N1C[C@H](C)[C@H](CN(C)C(=O)Cc2cccnc2)Oc2ncc(Br)cc2C1=O,/,-2,/,/,/,/
O=C(CC1CS(=O)(=O)CC1CC(=O)Oc1ccccc1F)Oc1ccccc1F (stereo unspecified),44*,-1,34,15,23,22
CCOc1cccc2sc(N(CCN(CC)CC)C(=O)c3ccc(S(=O)(=O)N4CCCCC4)cc3)nc12,48*,-1,2,-11,13,22
COc1cccc(-c2cccc(-c3nc(C(=O)NCc4ccc(Oc5ccccc5)cc4)cc4c3[C@H](CCO)N(S(=O)C(C)(C)C)C4)c2)c1 (stereo partly specified),/,5,/,/,/,/
Nc1ccc(SC(F)(F)F)cc1C(=O)c1ccccc1,50*,2,26,24,1,17
COc1ccc(-c2csc(NC(=S)NC(=O)c3cccs3)n2)cc1OC,-7,4,1,8,41,/
CC(SC(C)C(=O)NN=Cc1cccc(F)c1)C(=O)NN=Cc1cccc(F)c1 (stereo unspecified),/,0,/,/,/,/
CCC(=O)N1CCC1(C)C(=O)NCc1ccc(SC)cc1 (stereo unspecified),/,-1,/,/,/,/
C(=N\n1cnnc1)/c1cn(Cc2ccccc2)c2ccccc12,49*,4,27,25,14,-21
SMILES,tim10-1 inh,MPTP block,tim23-1 inh,TIM10 inh,Mdm2-MdmX inh,tim10-1 confirm
Cc1cccc(C)c1OCC(=O)N=Nc1c(O)[nH]c2ccc(Br)cc12,53*,-2,31,32,-7,35*
COc1cccc(NC(=O)CSc2nc3n[nH]c(C)c3c(=N)n2-c2cccc(OC)c2)c1,16,3,19,4,35,/
COc1ccc(CN2C(=O)CSCC2(C)C(=O)Nc2c(C)cccc2C)cc1 (stereo unspecified),/,1,/,/,/,/
COc1cc(/C=N/NC(=O)c2cc(-c3ccccc3)nc3ccccc23)ccc1O,41*,0,23,12,15,31
Cc1ccc2[nH]c(C(=O)N3CCCC(Nc4ccc(F)cc4)C3)cc2c1 (stereo unspecified),51*,1,36,17,17,3
Cc1cc(C)cc(CC(=O)N2CCC2(C)C(=O)NS(=O)(=O)c2ccc(Br)cc2)c1 (stereo unspecified),/,-1,/,/,/,/
